Structures are written as SMILES. Records with an inconclusive call do not appear. Activity calls are given as the source filed them. Unless noted, calls come from the whole dose curve; as a rule, active = well fitted curve in the direction sought with a large enough effect; inconclusive = small, poorly fitted or top-dose-only effect, or another doubt; inactive = no such curve, though single readings can be large; an effect the other way counts as inactive or inconclusive.

The text below walks through data of PubChem BioAssay (NCATS).

The nature of experiment [1]: qHTS for differential inhibitors of proliferation of Plasmodium falciparum line W2 (AID 1883).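 Note: parasites grown with compound for 72 h before lysis and staining.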 Note: potency is the fitted concentration of half-maximal effect. Conditions: Potency: Plasmodium falciparum W2 proliferation inhibition.
A short description of experiment [2]: qHTS for differential inhibitors of proliferation of Plasmodium falciparum line HB3 (AID 1886).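 Note: parasites grown with compound for 72 h before SYBR Green readout.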 Note: potency is the fitted concentration of half-maximal effect. Conditions: Potency: Plasmodium falciparum HB3 proliferation inhibition.
For experiment [3], the target named is ATP-dependent DNA helicase Q1 (Homo sapiens) (UniProt P46063). Description: qHTS Validation Assay for Inhibitors of RecQ-Like Dna Helicase 1 (RECQ1) (AID 2353). The gist of the method:
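50 nM RECQ1T1 preincubated 15 min with compound in Tris pH 8.0 buffer with MgCl2, DTT, Tween-20 and 2.5 ug/ml poly(dI-dC); started with 200 nM TAMRA/BHQ-2 forked duplex and 2 mM ATP. Unwinding read as fluorescence (525/598 nm), two reads 2 h apart.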

Experiment [4] deals with RecQ-like DNA helicase BLM (Homo sapiens) (UniProt P54132). Nature of the experiment: qHTS Validation Assay for Inhibitors of Bloom's syndrome helicase (BLM) (AID 2364). The gist of the method: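 50 nM BLM preincubated 15 min at room temperature with compound in pH 8.0 Tris buffer containing 2.5 ug/ml poly(dI-dC); started with 200 nM TAMRA/BHQ-2 forked duplex and 2 mM ATP (final). Unwinding read as TAMRA fluorescence increase, two reads 2 h apart.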
Chain of RecQ-like DNA helicase BLM (Homo sapiens) (P54132 whole entry, looked up): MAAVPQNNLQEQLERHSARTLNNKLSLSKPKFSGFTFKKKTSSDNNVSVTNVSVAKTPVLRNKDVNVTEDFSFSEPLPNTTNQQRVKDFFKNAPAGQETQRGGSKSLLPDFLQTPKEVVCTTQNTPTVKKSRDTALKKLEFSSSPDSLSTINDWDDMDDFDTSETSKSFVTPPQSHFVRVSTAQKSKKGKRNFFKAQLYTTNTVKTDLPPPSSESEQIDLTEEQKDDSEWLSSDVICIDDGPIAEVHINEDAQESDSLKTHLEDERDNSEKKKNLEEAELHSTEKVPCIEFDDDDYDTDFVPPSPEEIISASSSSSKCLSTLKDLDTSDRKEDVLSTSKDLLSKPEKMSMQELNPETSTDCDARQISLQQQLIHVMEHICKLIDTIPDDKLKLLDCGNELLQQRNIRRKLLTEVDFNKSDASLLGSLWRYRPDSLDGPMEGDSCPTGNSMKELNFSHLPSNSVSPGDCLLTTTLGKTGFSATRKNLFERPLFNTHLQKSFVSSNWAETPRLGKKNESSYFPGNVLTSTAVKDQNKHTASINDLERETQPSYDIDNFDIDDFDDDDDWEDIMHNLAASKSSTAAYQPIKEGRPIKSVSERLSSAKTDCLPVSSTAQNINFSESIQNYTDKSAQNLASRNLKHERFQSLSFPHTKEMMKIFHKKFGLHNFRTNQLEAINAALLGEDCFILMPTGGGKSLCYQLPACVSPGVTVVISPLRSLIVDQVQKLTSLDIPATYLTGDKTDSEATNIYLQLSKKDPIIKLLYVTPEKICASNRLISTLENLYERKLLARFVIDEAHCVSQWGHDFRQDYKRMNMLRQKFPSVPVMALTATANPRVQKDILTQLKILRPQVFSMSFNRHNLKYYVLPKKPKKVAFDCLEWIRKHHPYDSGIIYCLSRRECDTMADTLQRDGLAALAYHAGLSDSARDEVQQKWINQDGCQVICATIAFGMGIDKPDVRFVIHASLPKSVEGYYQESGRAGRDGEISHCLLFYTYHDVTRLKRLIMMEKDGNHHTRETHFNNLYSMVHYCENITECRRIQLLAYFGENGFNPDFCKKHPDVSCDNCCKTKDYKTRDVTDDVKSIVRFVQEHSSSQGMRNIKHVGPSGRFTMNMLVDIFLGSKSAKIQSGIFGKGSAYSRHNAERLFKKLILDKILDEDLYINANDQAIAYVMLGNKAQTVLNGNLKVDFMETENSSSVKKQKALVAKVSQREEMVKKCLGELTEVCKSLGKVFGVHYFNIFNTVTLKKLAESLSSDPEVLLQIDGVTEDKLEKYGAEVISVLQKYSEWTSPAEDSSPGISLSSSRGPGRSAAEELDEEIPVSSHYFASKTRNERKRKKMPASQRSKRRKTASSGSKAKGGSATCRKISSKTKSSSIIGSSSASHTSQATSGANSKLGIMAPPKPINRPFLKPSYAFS

Experiment [5] is described as follows: High Content Imaging Cell-Based qHTS for Inhibitors of the mTORC1 Signaling Pathway in MEF (Tsc2-/-, p53-/-) Cells (AID 2666).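 Note: percent of cells scored positive for phospho-rpS6 Ser235/236 immunostaining by imaging.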 The method in brief:
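Phospho-rpS6 (Ser235/236) immunofluorescence, normalized and scored as % positive cells using rapamycin and DMSO controls, was read in empty-vector Tsc2-/-, p53-/- MEFs after 24 h compound exposure at 37 C; propidium iodide counted cells.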

The nature of experiment [6]: Validation screen for small molecules that induce DNA re-replication in MCF 10A normal breast cells (AID 463097). Note: nearly all actives have a fitted effect of over 60% in size. Note: potency is the fitted concentration of half-maximal effect. The gist of the method:
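MCF 10A cells exposed to compound 48 hr at 37 C, 5% CO2, then Hoechst-stained 40 min. Laser-scanning imaging of nuclear DNA content (405 nm ex, 500-530 nm em); re-replication scored as rise in nuclei with elevated fluorescence intensity.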

Experiment [7] concerns the target Ubiquitin carboxyl-terminal hydrolase 2 (Homo sapiens) (UniProt O75604). Description: qHTS Validation Assay for Inhibitors of Ubiquitin-specific Protease USP2a Using CHOP2 as the Reporter (AID 463106). The method in brief: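 USP2 core (10 nM final) was preincubated with compound 30 min at RT in pH 8.0 Tris/CaCl2/beta-ME/CHAPS buffer. Ub-CHOP2 and reporter substrate (25 nM final each) were then added, with fluorescence (Ex 485/Em 531) read after 60 min. Data were normalized to NEM full inhibition and fitted to concentration-response curves.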

In experiment [8] the target is DNA polymerase III PolC-type (Bacillus subtilis (strain 168)) (UniProt P13267). Nature of the experiment: qHTS Validation Assay for the Inhibitors of DNA Replication in Gram-Positive Bacteria (AID 485295).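 Note: PicoGreen fluorescence of double-stranded DNA made on primed circular M13 template; series mostly up to about 57 µM.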 The method in brief: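 Reconstituted B. subtilis Pol III holoenzyme (PolC, beta clamp, SSB, primase) preincubated with compound, then M13Gori single-stranded circular template with dNTPs/NTPs added; room temperature reaction. Stopped with EDTA/PicoGreen; dsDNA fluorescence read, EDTA as full-inhibition control.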
Chain of DNA polymerase III PolC-type (Bacillus subtilis (strain 168)) (P13267 whole entry, looked up): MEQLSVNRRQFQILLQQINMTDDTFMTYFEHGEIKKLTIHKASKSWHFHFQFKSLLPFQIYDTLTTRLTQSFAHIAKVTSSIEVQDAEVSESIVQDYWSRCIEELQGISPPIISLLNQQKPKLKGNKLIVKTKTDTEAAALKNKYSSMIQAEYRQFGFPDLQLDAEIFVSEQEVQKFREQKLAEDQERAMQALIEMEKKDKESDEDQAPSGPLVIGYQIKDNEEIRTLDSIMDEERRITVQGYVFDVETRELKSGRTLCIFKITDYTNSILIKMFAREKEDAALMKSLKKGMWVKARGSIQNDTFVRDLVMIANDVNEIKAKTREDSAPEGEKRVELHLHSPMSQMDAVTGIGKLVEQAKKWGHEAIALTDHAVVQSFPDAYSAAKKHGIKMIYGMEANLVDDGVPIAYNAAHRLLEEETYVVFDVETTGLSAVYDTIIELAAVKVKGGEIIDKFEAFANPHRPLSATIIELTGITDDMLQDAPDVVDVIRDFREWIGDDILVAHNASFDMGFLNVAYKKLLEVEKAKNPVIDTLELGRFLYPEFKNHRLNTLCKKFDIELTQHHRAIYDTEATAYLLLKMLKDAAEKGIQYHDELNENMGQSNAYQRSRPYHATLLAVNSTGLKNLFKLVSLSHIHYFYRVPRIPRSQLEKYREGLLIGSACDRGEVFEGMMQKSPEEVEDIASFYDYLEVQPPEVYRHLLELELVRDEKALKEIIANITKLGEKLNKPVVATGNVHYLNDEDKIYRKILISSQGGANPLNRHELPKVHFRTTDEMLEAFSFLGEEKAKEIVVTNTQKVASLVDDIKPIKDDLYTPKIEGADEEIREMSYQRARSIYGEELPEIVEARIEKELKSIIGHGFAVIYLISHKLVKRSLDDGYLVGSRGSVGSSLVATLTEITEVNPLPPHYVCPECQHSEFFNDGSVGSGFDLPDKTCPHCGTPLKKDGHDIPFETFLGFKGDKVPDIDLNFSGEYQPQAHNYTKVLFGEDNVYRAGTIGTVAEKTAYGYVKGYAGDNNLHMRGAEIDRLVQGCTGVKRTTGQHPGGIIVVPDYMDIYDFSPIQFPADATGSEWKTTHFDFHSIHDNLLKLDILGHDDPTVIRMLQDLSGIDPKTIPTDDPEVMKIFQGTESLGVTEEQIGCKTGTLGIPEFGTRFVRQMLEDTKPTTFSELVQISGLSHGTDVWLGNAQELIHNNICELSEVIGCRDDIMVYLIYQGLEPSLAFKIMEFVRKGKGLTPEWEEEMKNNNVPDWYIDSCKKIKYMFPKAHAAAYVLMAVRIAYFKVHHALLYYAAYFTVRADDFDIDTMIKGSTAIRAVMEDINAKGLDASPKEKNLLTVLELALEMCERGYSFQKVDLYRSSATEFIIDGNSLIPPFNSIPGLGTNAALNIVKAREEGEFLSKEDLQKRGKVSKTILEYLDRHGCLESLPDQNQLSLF

Experiment [9] deals with Tumor susceptibility gene 101 protein (Homo sapiens) (UniProt Q99816). Nature of the experiment: qHTS Validation Assay for Iinhibitors of HIV-1 Budding by Blocking the Interaction of PTAP/TSG101 (AID 485342; calls by dose curve). The gist of the method:
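Tsg101 binding domain (10 uM) with FITC-labeled PTAP peptide (50 nM) in HEPES pH 7.5 buffer, 20 min at r.t. with compounds. Binding measured by fluorescence polarization.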

The nature of experiment [10]: qHTS Validation Assay to Find Inhibitors of Chronic Active B-Cell Receptor Signaling (AID 485345; active = well fitted curve in the direction sought with a large enough effect in the main read-out, with a control signal flat, not every such curve was filed as active). The gist of the method:
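TMD8 ABC-DLBCL cells stably carrying doxycycline-inducible IkappaBalpha–green luciferase fusion plus unfused red luciferase; compounds 46 uM to 3 nM, 4 h at 37C with doxycycline. Corrected green/red luminescence ratio normalized to 10 uM MG-132 and basal cell wells; curves fitted.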

Experiment [11] has as its target Beta-2 adrenergic receptor (Homo sapiens) (UniProt P07550). Description: qHTS validation assay of beta-arrestin-biased ligands of beta2-adrenergic receptor (AID 485366). The gist of the method: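 Arrestin-recruitment (Tango) reporter: ligand-bound beta2-AR recruits beta-arrestin, releasing tTA, which upregulates luciferase. Titrations of up to 46 microM incubated 18 hr at 37 degrees C before luminescent readout.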

The nature of experiment [12]: Cytometric Cell-Based qHTS for Inhibitors of the mTORC1 Signaling Pathway in MEF (Tsc2-/-, p53-/-) Cells (AID 2660).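 Note: percent of cells above a phospho-rpS6 to PI ratio cutoff in each well; series mostly up to about 38 µM.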 The method in brief:
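Immunofluorescence qHTS of rpS6 Ser235/236 phosphorylation: MEFs (Tsc2-/-, p53-/-) treated 24 h, 37 C, in DMEM + 10% FBS. Alexa-488 signal normalized to PI count, referenced to rapamycin (7.5 nM) and DMSO; PI cell number recorded for viability.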

The nature of experiment [13]: Cytometry Cell-Based qHTS for Inhibitors of the mTORC1 Signaling Pathway in MEF cells (AID 2668).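 Note: Tsc2-/- p53-/- mouse embryonic fibroblasts stably re-expressing wild-type Tsc2; percent cells positive for phospho-rpS6 Ser235/236 relative to propidium iodide stain; series mostly up to about 38 µM.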 The gist of the method: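 MEFs (Tsc2-/-, p53-/- stably expressing WT Tsc2) treated 24 h at 37 degree Celsius, fixed, stained with Alexa-488 anti-phospho-rpS6 Ser235/236 and propidium iodide; Acumen laser scanning. Reported as % positive cells, phospho-S6 normalized to PI.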

In experiment [14] the target is Ferritin light chain (Equus caballus) (UniProt P02791). Description: qHTS Validation Assay for Identification of Novel General Anesthetics (AID 2323). Note: series mostly up to about 77 µM. The gist of the method:
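Horse-spleen apoferritin (10 uM) in PBS with 50% saturated 1-aminoanthracene; compounds pin-transferred, 10 min at room temperature. Fluorescence read at 380/535 nm, normalized to free 1-AMA and 1-AMA/apoferritin values; four-parameter Hill fit.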

The nature of experiment [15]: High Content Imaging Cell-Based qHTS for Inhibitors of the mTORC1 Signaling Pathway in MEF Cells (AID 2667).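 Note: Tsc2-/- p53-/- MEFs stably re-expressing wild-type Tsc2 exposed 24 h; series mostly up to about 38 µM.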 The gist of the method: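 WT MEFs (Tsc2-/-, p53-/- re-expressing Tsc2), in DMEM + 10% FBS, were treated with compound for 24 h at 37 C. Cells were then fixed and stained for phospho-rpS6 Ser235/236 with propidium iodide as cell count. Values are % positive cells, with thresholds set against rapamycin-treated cells.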

Experiment [16] is described as follows: qHTS Assay for Modulators of Human Peripheral Myelin Protein 22 (PMP22) Expression/Activity (AID 1967; active = well fitted curve in the direction sought with a large enough effect in the signal ratio; the % refers to the signal ratio). The method in brief: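 Mouse MSC80 Schwann cells carrying Pmp22 promoter–green click beetle luciferase plus EF-alpha–red luciferase control, dosed 24 h at 37 °C. Dual-filter luminescence, overlap-corrected; %Activity from green/red ratio normalised to untreated cells, concentration-response curves fitted.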

Chain of Ferritin light chain (Equus caballus) (P02791 2-175 limits assumed): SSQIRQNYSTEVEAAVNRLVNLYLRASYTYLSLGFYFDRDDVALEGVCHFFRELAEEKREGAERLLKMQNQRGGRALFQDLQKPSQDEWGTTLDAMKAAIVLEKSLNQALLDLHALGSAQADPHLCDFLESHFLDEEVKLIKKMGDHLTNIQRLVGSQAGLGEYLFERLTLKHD
Chain of Beta-2 adrenergic receptor (Homo sapiens) (P07550 whole entry, looked up): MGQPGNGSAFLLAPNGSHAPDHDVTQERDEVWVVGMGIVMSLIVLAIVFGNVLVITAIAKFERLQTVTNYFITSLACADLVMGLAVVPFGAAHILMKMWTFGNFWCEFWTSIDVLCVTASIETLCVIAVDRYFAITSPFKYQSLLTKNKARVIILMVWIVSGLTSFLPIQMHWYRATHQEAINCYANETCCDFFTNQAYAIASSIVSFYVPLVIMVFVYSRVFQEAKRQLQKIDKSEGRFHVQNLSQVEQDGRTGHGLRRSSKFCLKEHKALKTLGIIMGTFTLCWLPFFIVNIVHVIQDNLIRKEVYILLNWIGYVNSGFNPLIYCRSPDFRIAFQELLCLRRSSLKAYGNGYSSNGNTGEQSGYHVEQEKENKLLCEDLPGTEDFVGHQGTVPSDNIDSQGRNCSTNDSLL
Chain of ATP-dependent DNA helicase Q1 (Homo sapiens) (P46063 whole entry, looked up): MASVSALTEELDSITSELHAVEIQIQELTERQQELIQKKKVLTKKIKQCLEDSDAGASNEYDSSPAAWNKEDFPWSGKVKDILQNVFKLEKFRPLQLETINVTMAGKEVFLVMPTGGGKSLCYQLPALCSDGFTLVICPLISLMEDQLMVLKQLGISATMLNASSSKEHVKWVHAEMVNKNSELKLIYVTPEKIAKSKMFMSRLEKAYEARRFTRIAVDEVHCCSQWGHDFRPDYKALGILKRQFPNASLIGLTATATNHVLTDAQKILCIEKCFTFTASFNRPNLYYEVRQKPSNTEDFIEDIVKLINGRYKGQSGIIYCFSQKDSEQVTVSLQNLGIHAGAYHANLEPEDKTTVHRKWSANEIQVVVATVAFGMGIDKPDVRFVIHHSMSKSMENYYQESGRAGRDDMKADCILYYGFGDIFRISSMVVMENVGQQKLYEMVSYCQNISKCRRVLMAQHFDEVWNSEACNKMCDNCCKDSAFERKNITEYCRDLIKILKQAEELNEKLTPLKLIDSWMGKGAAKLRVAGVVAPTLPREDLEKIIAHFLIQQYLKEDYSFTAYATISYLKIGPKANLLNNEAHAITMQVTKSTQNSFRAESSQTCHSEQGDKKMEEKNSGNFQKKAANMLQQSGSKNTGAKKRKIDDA
Chain of Tumor susceptibility gene 101 protein (Homo sapiens) (Q99816 whole entry, looked up, the tested form may be a part): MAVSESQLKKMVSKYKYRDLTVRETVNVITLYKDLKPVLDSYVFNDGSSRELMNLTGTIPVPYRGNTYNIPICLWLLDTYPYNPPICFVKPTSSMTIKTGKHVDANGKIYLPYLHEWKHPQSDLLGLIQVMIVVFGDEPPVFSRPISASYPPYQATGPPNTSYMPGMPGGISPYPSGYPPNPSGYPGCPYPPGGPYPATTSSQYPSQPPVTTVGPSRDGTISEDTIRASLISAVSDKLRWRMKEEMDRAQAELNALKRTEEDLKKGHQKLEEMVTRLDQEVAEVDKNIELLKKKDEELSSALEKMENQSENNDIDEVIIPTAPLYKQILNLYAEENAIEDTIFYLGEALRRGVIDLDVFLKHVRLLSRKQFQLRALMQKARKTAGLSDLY

Consider `Cc1cccc(C2CN(C)CCc3c2cc(O)c(O)c3Cl)c1` (configuration not stated), for which the Potency in [1] was 7.08 µM (active); in experiment [2], 12.6 µM (active). For the same compound, the Potency result in experiment [3], in experiment [4], in experiment [5], in experiment [6], in experiment [7] and in [8] was “inactive” each time. Besides, the outcome in experiment [9], in experiment [10] and in experiment [11] was inactive.

Consider `Cc1ccccc1/C=C/C1=NCCN1`, for which the Potency in experiment [1] and in [2] was 12.6 µM (active) in each case. Further, the Potency entry in experiment [3], in [4], in experiment [13], in experiment [7] and in experiment [8] was “inactive” throughout. The compound was classed as inactive in [12] and in experiment [9].

As for `CCN(c1nc(N)c(C(=O)N=C(N)N)nc1Cl)C(C)C`, the Potency in [1] is 7.94 µM (active); in [2] it was 11.2 µM (active). Besides, the Potency result in experiment [3], in experiment [4], in [13], in experiment [7] and in [8] was “inactive” throughout. Further, the compound was called inactive in [12], in experiment [9] and in experiment [11].

Turning to `CN1C2CCC1CC(OC(c1ccccc1)c1ccccc1)C2` (configuration not stated), the Potency in experiment [1] is 1.41 µM (active); in experiment [2], 6.31 µM (active). Further, the Potency entry in experiment [14], in experiment [3], in [5], in experiment [15], in experiment [13] and in experiment [6] was “inactive” each time. Also, the Potency result in [7] and in experiment [8] was “inactive” each time. In addition, the result in [12], in experiment [9], in experiment [10] and in [11] was inactive.

As for `C[C@@H](NCCc1ccc(O)cc1)[C@@H](O)c1ccc(O)cc1`, the Potency result in experiment [1], in experiment [2], in [14], in [5], in [15] and in [13] was “inactive” throughout. For the same compound, the Potency result in [6], in experiment [7] and in [8] was “inactive” throughout. For the same compound, the call in experiment [9], in experiment [10] and in experiment [11] was inactive.

As for `CCC1(O)CC2CN(CCc3c([nH]c4ccccc34)[C@@](C(=O)OC)(c3cc4c(cc3OC)N(C)C3[C@]45CCN4CC=C[C@@](CC)([C@@H](OC(C)=O)[C@]3(O)C(=O)OC)[C@H]45)C2)C1` (some centres not stated), the figures for the Potency in [1], in experiment [2] and in experiment [6] were 0.794 µM (active), 2.82 µM (active) and 0.0501 µM (active), respectively. The Potency entry in experiment [14], in experiment [3], in [5], in [7] and in [8] was “inactive” in each case. Moreover, the call in [9] and in experiment [11] was inactive.

As for `COc1ccc2c(c1)CCC1C2CC[C@@]2(C)C1CC[C@@H]2NCCCCCCN1C(=O)C=CC1=O` (some centres not stated), the Potency result in experiment [1], in experiment [2], in [14], in experiment [4], in experiment [5] and in experiment [15] was “inactive” each time. Moreover, the Potency result in experiment [13], in [6], in [7] and in [8] was “inactive” throughout. The outcome in experiment [16], in experiment [12], in experiment [9], in experiment [10] and in [11] was inactive.

Regarding `O=C1Cc2c([nH]c3ccc(Br)cc23)-c2ccccc2N1`, the results for the Potency in experiment [1], in [2] and in [6] were 10 µM (active), 12.6 µM (active) and 6.31 µM (active), respectively. Moreover, the Potency result in [14], in [3], in experiment [15], in experiment [7] and in experiment [8] was “inactive” each time. Moreover, the compound was classed as inactive in experiment [9] and in experiment [11].

For `CC[C@H](NC(=O)c1c(C)c(-c2ccccc2)nc2ccccc12)c1ccccc1`, the Potency in [1] is 8.91 µM (active); in experiment [2], 12.6 µM (active). Further, the Potency result in experiment [14], in experiment [3], in [15], in experiment [13], in experiment [6] and in experiment [7] was “inactive” each time. The Potency entry in [8] is “inactive”. In addition, the compound was called inactive in experiment [12], in experiment [9], in [10] and in [11].

Consider `CC[N+](CC)(CC)CC(=O)Nc1c(C)cccc1C`, for which the Potency result in experiment [1], in experiment [2], in [14], in experiment [3], in experiment [5] and in experiment [15] was “inactive” in each case. In addition, the Potency result in experiment [13], in experiment [6], in [7] and in experiment [8] was “inactive” each time. For the same compound, the call in experiment [12], in [9] and in experiment [11] was inactive.
